The source of these data is ChEMBL document CHEMBL3988442, “University of Dundee, Small-Polar-MMV Screening Library” (2021).

About 1,200 (3.2%) of roughly 38,000 compounds showed an effect of 50% or more. The median lay at about -58%. Many of the other results were omitted from the sample, so strong results are more common in it than they were.

This assay has as its system Plasmodium falciparum. The assay is described as follows: Calibr Malaria Delayed Death Assay SOP. Conditions: concentration 4.99e-06 (unit not given; other assays of the set use mol/L). The class given is functional, organism-based. Also on record: scale not given: in the data most compounds retested in dose-response had high values.
On to `Cc1c(C2N3C[C@]4(C(C)C)CN2C[C@](C(C)C)(C3)C4=O)[nH]c(=O)[nH]c1=O` (stereo partly specified), for which the “Percent Effect” value is -140.7%.
Next, `CC[C@H](C)[C@@H](CO)NC(C)Cc1ccccc1F` (stereo partly specified): 48.98%; `Cc1c[nH]c(C(=O)N2CCCC2c2ccc(C(=O)N3CCSCC3)s2)n1` (stereo unspecified): -168.9%.
Consider `CCn1ncc2c1C(COC)CN(Cc1cnn(C)c1)C2` (stereo unspecified), for which the “Percent Effect” value is reported as -1.77%.
Under `Cc1cc(C)c2cc(CNC3CCCCC3)c3nn(C)c(=O)n3c2c1` stands 78.75%.
Next, `CS(=O)(=O)N1CCC2(CC1)CN(CC1CCOC1)c1ccccc12.O=C(O)C(F)(F)F` (stereo unspecified): -57.4%; `CN1CCC2(CCN(S(=O)(=O)c3ccc(-c4cnco4)s3)CC2)C1`: 67.52%.
Next, `O=C(O)C(F)(F)F.c1cncc(-c2ccc3c(c2)C2(CC3)CCN(c3nncs3)CC2)c1`: 21.42%.
Take `CNS(=O)(=O)CC(=O)NC(C)Cc1ccccc1Br` (stereo unspecified): the “Percent Effect” value is recorded as -190.6%.
Under `CN1CCC2(CCCN(S(=O)(=O)c3ccc(-c4cnco4)s3)C2)C1` (stereo unspecified) stands 50.7%; under `COCCNC(=O)c1cccnc1Oc1ccc(Cl)cc1`, -11.3%.
Under `O=C(c1cc(C2CC2)no1)N1C[C@H]2CC[C@@H]1CN(Cc1ccccn1)C2` stands 5.083%; under `COc1ccc(CN)c(OC(F)F)c1.Cl`, -30.28%.
Under `Cc1nc2ccnn2c(C)c1CCC(=O)N1CCSCC1` stands -118.8%; under `Cc1ccc(CNC(=O)c2cc(C)n(C)n2)o1`, -43.25%.
`Cc1ncc(C(=O)N2CCCCC2c2nc3cc(F)ccc3[nH]2)c(O)n1` (stereo unspecified): the “Percent Effect” value was -22.18%.
Next, `CN(Cc1cc2n(n1)CCCNC2)Cc1n[nH]c2c1CCC2`: -43.74%.
Next, `CCOc1ccc(-c2cc(CCN)ccc2OC)cc1`: -62.01%.
Under `CN(Cc1cc2n(n1)CCNC2)Cc1n[nH]c2c1CCCCC2` stands -6.476%; under `O=C(NC1CCN(CC2CC2)C1)c1ccc(C(=O)c2cc[nH]c2)cc1` (stereo unspecified), -13.77%.
In the case of `Cc1noc(C2CCC3(CCN(C(=O)c4ccncn4)CC3)O2)n1` (stereo unspecified), the “Percent Effect” value was -45.98%.
As to `CN(Cc1ccco1)C[C@H]1OC[C@@H]2CCN(Cc3ccccn3)C[C@@H]21.O=C(O)C(F)(F)F.O=C(O)C(F)(F)F.O=C(O)C(F)(F)F`, the “Percent Effect” value worked out at 70.31%.
As to `COc1ccc(-n2ccc(C(=O)NCCN3CCCC(C)C3)n2)cc1` (stereo unspecified), the “Percent Effect” value is 4.937%.
Under `CN(Cc1ccco1)C[C@H]1OC[C@@H]2CCN(Cc3cccnc3)C[C@@H]21.O=C(O)C(F)(F)F.O=C(O)C(F)(F)F.O=C(O)C(F)(F)F` stands -41.37%; under `CCCn1ncc(CN(CCN(C)C)Cc2ccsc2)c1C`, 54.25%.
Next, `OCc1ccccc1CNCC1CNc2ccnn2C1` (stereo unspecified): -1.893%; `CC(C)CNC(=O)c1cn(C)c(=O)c2ccccc12`: -112.9%.
Next, `O=C(O)Cn1ccc(=O)c2cc(Cl)ccc21`: -122.9%; `Cc1cc2n(n1)CC(CNC1CCN(Cc3ccccc3C)CC1)CN2` (stereo unspecified): 70.36%.
Regarding `CCOCc1nc2c(c(N(C)Cc3nonc3C)n1)CCNCC2`, the “Percent Effect” value is given as 45.51%.
As for `O=C(NC1CCN(CC2CC2)C1)c1ccc(N2CCC(O)CC2)cc1` (stereo unspecified), the “Percent Effect” value was -9.255%.
Next, `Cc1nc(CC2CCN(C(=O)C(c3ccccc3C)N(C)C)CC2)no1` (stereo unspecified): -27.12%.
Under `CC(=O)c1ccc(NC(=O)N[C@H](C(=O)O)C(C)C)cc1` stands -95.29%; under `Cc1ccc2c(c1)CCC21CCN(C(=O)CN(C)C)CC1.O=C(O)C(F)(F)F`, 50.73%.
Next, `CN(Cc1ccc([S+](C)[O-])cc1)c1cncc(Br)c1` (stereo unspecified): -68.65%; `COC[C@@H]1CCC[C@@]12CN(C(=O)N1CCCC1)CCO2`: -140.1%; `CCn1ccc(-c2cc(C(=O)O)n3nc(C)c(Cl)c3n2)n1`: -42.05%.
Turning to `COc1ncccc1CNCc1c(C(C)C)nn(C)c1OC`, the “Percent Effect” value is given as -36.33%.
Under `Cc1ccc(S(=O)(=O)Nc2ccc(C)c(C(=O)O)c2)s1` stands -129.6%.
Next, `Cc1nn(C)cc1CN1CCCCCC1c1ccccc1Cl` (stereo unspecified): -108.4%.
Turning to `COc1ncccc1CNCc1c(C(C)C)nn(C)c1N(C)C`, the “Percent Effect” value is 6.61%.
In the case of `O=C(CN1C[C@H]2CC[C@@H]1CN(Cc1ccccn1)C2)Nc1ccccc1`, the “Percent Effect” value is reported as 82.97%.
On to `COCCNc1nc2c(c(NCc3ccncc3)n1)CCNCC2`, for which the “Percent Effect” value was 12.96%.
`Cn1ccnc1CN1CCCN(C(=O)c2ccc3c(c2)OCO3)CC1`: the “Percent Effect” value is on record as -109.5%.
Under `COc1ccc(-c2c(C)nn3c(=N)c(C#N)n[nH]c23)cc1OC` stands 87.26%; under `CCCN(CCc1ccccc1)C(=O)c1ccccc1NCC(=O)O`, -32.98%.
Turning to `OC1(CN2CCOC(Cn3cncn3)C2)CCCCC1` (stereo unspecified), the “Percent Effect” value is -41.07%.
Next, `CCOC[C@]12COC[C@H]1CN(Cc1cccc(OC)c1)C2.O=C(O)C(F)(F)F`: -1.674%; `CC1(C(=O)NCCN2CCCCC2)CCCN1C(=O)c1ccccc1` (stereo unspecified): -16.7%; `COCCCNC(=O)c1cc(-c2cnc(N3CCOCC3)nc2)cn1C.O=C(O)C(F)(F)F`: -55.95%.
Under `O=C(O)C(F)(F)F.O=C1[C@H]2CN(S(=O)(=O)C3CC3)C[C@H]2CN1Cc1cccnc1` stands -0.2941%; under `O=C(C1CCCO1)N1CCC2(CC1)COCCN2CC1CC1` (stereo unspecified), -162.7%; under `c1cc(-c2cscn2)cc(N2CCC(NCCc3cccs3)CC2)c1`, 23.18%.
Next, `O=C(O)C(F)(F)F.c1cnc(N2CCC3(CC2)CN(CC2CC2)c2ccccc23)nc1`: 85.9%.
As to `CN1CCC(O)(CNCc2ccc(F)c(C(F)(F)F)c2)CC1`, the “Percent Effect” value turned out to be 82.66%.
Under `CCOCc1nc2c(c(N(C)Cc3snnc3C)n1)CCNCC2` stands -53.15%; under `CCCn1ncc(CN(Cc2ccsc2)Cc2ccco2)c1C`, -133.4%.
Under `CC(C)CNC(=O)CNc1c(NCc2ccncc2)c(=O)c1=O` stands -63.87%.
Next, `O=C1CCN(C(=O)CCc2ccc(Cl)cc2Cl)CCN1`: -159.9%.
Turning to `O=C(O)C(F)(F)F.OCCN1CCC2(CCc3cc(-c4ccoc4)ccc32)CC1`, the “Percent Effect” value worked out at 60%.
Next, `COc1ccc(-c2ccccc2CN)c(OC)c1`: 59.74%; `COc1cc(CN2CCCCCC2c2cccs2)cc(OC)c1O` (stereo unspecified): -97.62%; `O=C(c1cncc(NCC2COc3ccccc3C2)n1)N1CCCC1` (stereo unspecified): -147.2%.
Next, `Cc1ccc2[nH]c(CN(C)Cc3n[nH]c4c3CCC4)nc2c1`: 82.04%; `Cc1noc(C)c1CSCc1csc(CS(C)(=O)=O)n1`: -34.91%.
Next, `Cc1cc(C)c2cc(CNCc3ccco3)c3nn(C)c(=O)n3c2c1`: 74.31%; `Cc1cc2n(n1)CC(CNC1CCN(C(=O)c3ccco3)CC1)CN2` (stereo unspecified): -80.47%.
As to `CN(C)S(=O)(=O)c1ccc2c(c1)N(Cc1ccccn1)CCC2`, the “Percent Effect” value is given as -104.8%.
Next, `O=C(C1CNCCO1)N1CCCC(c2ccccc2)(c2ccccc2)C1` (stereo unspecified): 79.21%; `Cc1cc(C)c2cc(CNC(C)C)c3nn(C)c(=O)n3c2c1`: 20.42%.
With `OC1(CNCc2ccc(F)c(C(F)(F)F)c2)CCOC1` (stereo unspecified), the “Percent Effect” value was -5.548%.
Next, `CC(C)C(=O)N1CCN(Cc2cnn(C)c2)CC2(CC(=O)N(C)C2)C1.O=C(O)C(F)(F)F` (stereo unspecified): -69.27%; `O=C(O)C(F)(F)F.O=C(O)C(F)(F)F.c1cncc(-c2ccc3c(c2)CCC32CCN(Cc3nccs3)CC2)c1`: 47.52%; `Cc1ccc(C(C(=O)NCCN2CCC(CO)CC2)N(C)C)cc1` (stereo unspecified): -10.34%.
Next, `CN(Cc1cccnc1)c1nc(-c2ccccn2)nc2c1CCNCC2`: 53.3%; `CN(C)CCN1CCO[C@@H]2CCN(C(=O)c3cccn3C)CC[C@H]21`: -62.97%; `COc1ccc(-c2c(C)nn3c(=N)c(C#N)n[nH]c23)cc1`: -120.8%.
Under `Cc1nc2ccnn2c(C)c1CCC(=O)N1CCN(CCO)CC1` stands -40.17%; under `COc1cccc(CN(C)C(=O)c2csc(-c3nnc[nH]3)n2)c1`, -25.24%; under `Cc1ccc(CSc2ncc(Br)c(C(=O)O)n2)cc1`, -107.1%.
Regarding `Cc1cc(CNCC2(O)CCOCC2)ccc1F`, the “Percent Effect” value is on record as 16.95%.
Under `COc1ncccc1CN1C[C@@H]2COC[C@]2(COc2cccnc2)C1.O=C(O)C(F)(F)F.O=C(O)C(F)(F)F.O=C(O)C(F)(F)F` stands -33.52%; under `Cc1cccc(N2CCOCC3(C2)CN(c2ccoc2)C(=O)CO3)n1.O=C(O)C(F)(F)F` (stereo unspecified), 65.62%; under `CCOc1cccc2c1OCC(=O)N(c1ccc(N(C)C)cc1)C2`, -248.2%.
As for `O=C(NCCN1CCOCC1)C1=NOC2(CCN(Cc3nccs3)C2)C1` (stereo unspecified), the “Percent Effect” value is -143.8%.
Under `NC(=O)C1CCN(C(=O)NC2CCN(CC3CCCC3)C2)CC1` (stereo unspecified) stands -59.5%; under `Nc1nnc(SCc2cc(=O)n3c4c(sc3n2)CCCC4)[nH]1`, -122.1%.
Consider `Cc1cc(CNC(=O)N2CCN(c3ccc(Cl)cn3)CC2)c(C)o1`, for which the “Percent Effect” value was -63.56%.
Next, `CCc1n[nH]c(C2CN(C(=O)CCCn3cccn3)CCO2)n1` (stereo unspecified): -94.04%.
As to `CC(C(=O)Nc1ccccc1Sc1ccccc1)S(C)(=O)=O` (stereo unspecified), the “Percent Effect” value is given as -117.7%.
Under `COCC1CN(Cc2ccsc2)Cc2cnn(C)c21` (stereo unspecified) stands -44.18%; under `Cc1cccc(C2CCCCCN2Cc2cn(C)nc2C)c1` (stereo unspecified), 32.86%.
Regarding `COc1cccc(CN2CCCCCC2c2cccc(C)c2)c1O` (stereo unspecified), the “Percent Effect” value is reported as 56.55%.
Under `Cc1ccc2nc(CN3CCCCC3CCN3CCOCC3)cn2c1` (stereo unspecified) stands 7.984%.
For `O=C(c1cccnc1-c1ccoc1)N1C[C@H]2CC[C@@H]1C2`, the “Percent Effect” value is given as 6.669%.
Next, `COc1cccc(CN2C[C@@H]3COC[C@]3(COc3cccnc3)C2)c1.O=C(O)C(F)(F)F.O=C(O)C(F)(F)F`: 12.68%.
